This is an account of results in PubChem BioAssay.

As a reminder, the inhibition is the drop in the measured response relative to a control, in per cent.

Several values for one entry are separate records, joined by “and”; a condition that tells them apart may be missing. Identical values can stand only once. Activity calls are given as the source filed them. Cut-off read from the data, not from the text of the source: active = inhibition above about 80%; inactive = the rest.

The nature of one experiment: LFS_MB_P medulloblastoma growth inhibition, cell-based, chromothripsis tumors, cisplatin or BGB combos (AID 1671449).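 Note: cells exposed for 96 hours; 0% = vehicle DMSO and 100% = killing by high DMSO.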 Particulars: LFS_MB_P medulloblastoma cells, measured here: combination with cisplatin, at 5 µM, stronger effect = higher value.
As to `CC(=O)OCC(CCn1cnc2cnc(N)nc21)COC(C)=O`, the inhibition was -20.4%.
Still for that read-out and setting: under `S=c1nc[nH]c2nc[nH]c12` stands -18.6% and -9.9% and -19.4%.
The same measure, in the same setting: the result for `COc1c(N2CCNC(C)C2)c(F)cc2c(=O)c(C(=O)O)cn(C3CC3)c12` (stereo not drawn) reads -5.09% and 4.8%; that for `CC1COc2c(N3CCN(C)CC3)c(F)cc3c(=O)c(C(=O)O)cn1c23` (stereo not drawn), -20.4% and -8.17% and -11.9%; that for `O=C1c2c(O)ccc(O)c2C(=O)c2c(NCCNCCO)ccc(NCCNCCO)c21`, 106%.
Still for that read-out and setting: under `CS(=O)(=O)OCCCCOS(C)(=O)=O` stands -55.6% and 0.647%; under `O=C(O)CCCc1ccccc1`, -11.6%.

The next experiment can be described thus: HDN33 neuroblastoma growth inhibition, cell-based, chromothripsis tumors, cisplatin or BGB combos (AID 1671450).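 Note: cells exposed to compound for four days; 0% = vehicle DMSO and 100% = cell killing by high DMSO.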 The following applies: HDN33 neuroblastoma cells, BGB combo, at 5 µM, stronger effect = higher value.
`CC(=O)OCC(CCn1cnc2cnc(N)nc21)COC(C)=O`: the inhibition was -6.25%.
Regarding `S=c1nc[nH]c2nc[nH]c12`, the inhibition is 6.4% and -7.61% and -1.61%.
The same measure, in the same setting: under `COc1c(N2CCNC(C)C2)c(F)cc2c(=O)c(C(=O)O)cn(C3CC3)c12` (stereo not drawn) stands -39.9% and 9.99%; under `CC1COc2c(N3CCN(C)CC3)c(F)cc3c(=O)c(C(=O)O)cn1c23` (stereo not drawn), -21.1% and 5.47% and 15%.
The same measure, in the same setting: under `O=C1c2c(O)ccc(O)c2C(=O)c2c(NCCNCCO)ccc(NCCNCCO)c21` stands 98.9%; under `CS(=O)(=O)OCCCCOS(C)(=O)=O`, -31.6% and -3.19%; under `O=C(O)CCCc1ccccc1`, -16.9%.

Staying with this experiment, now noted: HDN33 neuroblastoma cells, at 0.5 µM, stronger effect = higher value.
With `CC(=O)OCC(CCn1cnc2cnc(N)nc21)COC(C)=O`, the inhibition was -3.67% (inactive).
For the molecule `S=c1nc[nH]c2nc[nH]c12`, the inhibition was 21.5% (inactive) and -7.1% (inactive) and 2.79% (inactive).
As for `COc1c(N2CCNC(C)C2)c(F)cc2c(=O)c(C(=O)O)cn(C3CC3)c12` (stereo not drawn), the inhibition was -22% (inactive) and 8.9% (inactive).
Still for that read-out and setting: under `CC1COc2c(N3CCN(C)CC3)c(F)cc3c(=O)c(C(=O)O)cn1c23` (stereo not drawn) stands -45.4% (inactive) and 10.2% (inactive) and 8.6% (inactive); under `O=C1c2c(O)ccc(O)c2C(=O)c2c(NCCNCCO)ccc(NCCNCCO)c21`, 60.1% (inactive).
The same measure, in the same setting: the result for `CS(=O)(=O)OCCCCOS(C)(=O)=O` reads -10.4% (inactive) and -1.57% (inactive); that for `O=C(O)CCCc1ccccc1`, -18.6% (inactive).

The experiment is the same for the next values; noted with them: HDN33 neuroblastoma cells, cisplatin combo, at 5 µM, stronger effect = higher value.
In the case of `CC(=O)OCC(CCn1cnc2cnc(N)nc21)COC(C)=O`, the inhibition is 8.87%.
`S=c1nc[nH]c2nc[nH]c12`: the inhibition is 17.2% and 3.9% and 15.7%.
Take `COc1c(N2CCNC(C)C2)c(F)cc2c(=O)c(C(=O)O)cn(C3CC3)c12` (stereo not drawn): the inhibition was -25.7% and 17.8%.
On the same count and under the same terms, under `CC1COc2c(N3CCN(C)CC3)c(F)cc3c(=O)c(C(=O)O)cn1c23` (stereo not drawn) stands -32.1% and -5.63% and 10.7%; under `O=C1c2c(O)ccc(O)c2C(=O)c2c(NCCNCCO)ccc(NCCNCCO)c21`, 99.3%.
Turning to `CS(=O)(=O)OCCCCOS(C)(=O)=O`, the inhibition is -3.41% and -6.58%.
For the molecule `O=C(O)CCCc1ccccc1`, the inhibition turned out to be 0.505%.

Staying with this experiment, now noted: HDN33 neuroblastoma cells, measured here: with BGB IC20 combination, at 0.5 µM, stronger effect = higher value.
As to `CC(=O)OCC(CCn1cnc2cnc(N)nc21)COC(C)=O`, the inhibition was -10.2%.
On the same count and under the same terms, the result for `S=c1nc[nH]c2nc[nH]c12` reads 17.6% and -24.1% and -7.78%; that for `COc1c(N2CCNC(C)C2)c(F)cc2c(=O)c(C(=O)O)cn(C3CC3)c12` (stereo not drawn), -19.2% and 9.8%.
Still for that read-out and setting: the result for `CC1COc2c(N3CCN(C)CC3)c(F)cc3c(=O)c(C(=O)O)cn1c23` (stereo not drawn) reads -54.6% and 19.4% and 13%.
On the same count and under the same terms, under `O=C1c2c(O)ccc(O)c2C(=O)c2c(NCCNCCO)ccc(NCCNCCO)c21` stands 57.7%.
Consider `CS(=O)(=O)OCCCCOS(C)(=O)=O`, for which the inhibition was -9.64% and 2.06%.
The same measure, in the same setting: under `O=C(O)CCCc1ccccc1` stands -6.08%.

The same experiment, now with this note: HDN33 neuroblastoma cells, measured here: with cisplatin IC20 combination, at 0.5 µM, stronger effect = higher value.
On to `CC(=O)OCC(CCn1cnc2cnc(N)nc21)COC(C)=O`, for which the inhibition amounted to 4.72%.
As for `S=c1nc[nH]c2nc[nH]c12`, the inhibition was 11.8% and -15.2% and -7.14%.
Still for that read-out and setting: the result for `COc1c(N2CCNC(C)C2)c(F)cc2c(=O)c(C(=O)O)cn(C3CC3)c12` (stereo not drawn) reads -37.3% and 8.47%; that for `CC1COc2c(N3CCN(C)CC3)c(F)cc3c(=O)c(C(=O)O)cn1c23` (stereo not drawn), -40.5% and 0.068% and 0.136%; that for `O=C1c2c(O)ccc(O)c2C(=O)c2c(NCCNCCO)ccc(NCCNCCO)c21`, 53.6%.
Still for that read-out and setting: the result for `CS(=O)(=O)OCCCCOS(C)(=O)=O` reads -8.9% and -4.87%; that for `O=C(O)CCCc1ccccc1`, -19.1%.

The experiment is the same for the next values; noted with them: HDN33 neuroblastoma cells, single agent, at 5 µM, stronger effect = higher value.
`CC(=O)OCC(CCn1cnc2cnc(N)nc21)COC(C)=O`: the inhibition is -14.6%.
The same measure, in the same setting: the result for `S=c1nc[nH]c2nc[nH]c12` reads 55.5% and 46.9% and 55.8%.
For the molecule `COc1c(N2CCNC(C)C2)c(F)cc2c(=O)c(C(=O)O)cn(C3CC3)c12` (stereo not drawn), the inhibition is -2.12% and 5.9%.
Same read-out and setting: under `CC1COc2c(N3CCN(C)CC3)c(F)cc3c(=O)c(C(=O)O)cn1c23` (stereo not drawn) stands -44.6% and 1.17% and 11.7%; under `O=C1c2c(O)ccc(O)c2C(=O)c2c(NCCNCCO)ccc(NCCNCCO)c21`, 99.3%.
Still for that read-out and setting: the result for `CS(=O)(=O)OCCCCOS(C)(=O)=O` reads 0.973% and 14.4%; that for `O=C(O)CCCc1ccccc1`, -3.58%.

The next experiment in a line: ICB984 medulloblastoma cell growth inhibition, synergistic combos for chromothripsis tumors, cisplatin or BGB combos (AID 1671451).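 Note: cells exposed for 96 hours before readout; 0% = vehicle DMSO and 100% = killing by high DMSO.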 Particulars: ICB984 medulloblastoma cells, drug combinations, BGB IC20 combo, at 0.005 µM, stronger effect = higher value.
As to `CC(=O)OCC(CCn1cnc2cnc(N)nc21)COC(C)=O`, the inhibition worked out at 1.9%.
Still for that read-out and setting: under `S=c1nc[nH]c2nc[nH]c12` stands -10.3% and -30.1% and -29.5%; under `COc1c(N2CCNC(C)C2)c(F)cc2c(=O)c(C(=O)O)cn(C3CC3)c12` (stereo not drawn), 6.38% and 0.318%.
Still for that read-out and setting: under `CC1COc2c(N3CCN(C)CC3)c(F)cc3c(=O)c(C(=O)O)cn1c23` (stereo not drawn) stands -17.9% and -25.7% and 9.81%; under `O=C1c2c(O)ccc(O)c2C(=O)c2c(NCCNCCO)ccc(NCCNCCO)c21`, 17.1%; under `CS(=O)(=O)OCCCCOS(C)(=O)=O`, -15.4% and -25.1%.
Same read-out and setting: the result for `O=C(O)CCCc1ccccc1` reads -2.57%.

The experiment is the same for the next values; noted with them: ICB984 medulloblastoma cells, drug combinations, BGB IC40 combo, at 0.005 µM, stronger effect = higher value.
As to `CC(=O)OCC(CCn1cnc2cnc(N)nc21)COC(C)=O`, the inhibition was -6.07%.
On the same count and under the same terms, under `S=c1nc[nH]c2nc[nH]c12` stands -20.2% and -36.3% and -18.2%.
The same measure, in the same setting: the result for `COc1c(N2CCNC(C)C2)c(F)cc2c(=O)c(C(=O)O)cn(C3CC3)c12` (stereo not drawn) reads -11.2% and -13.7%; that for `CC1COc2c(N3CCN(C)CC3)c(F)cc3c(=O)c(C(=O)O)cn1c23` (stereo not drawn), -33.2% and -21.8% and -24%.
On the same count and under the same terms, under `O=C1c2c(O)ccc(O)c2C(=O)c2c(NCCNCCO)ccc(NCCNCCO)c21` stands 14.7%; under `CS(=O)(=O)OCCCCOS(C)(=O)=O`, -13.7% and -14%.
Regarding `O=C(O)CCCc1ccccc1`, the inhibition was -13.4%.
